# MLLE-PAM2 inh: inhibitors of PABP1 MLLE–PAM2 peptide binding, primary screen, biochemical, fluorescence polarization, FITC-PAM2, GST-MLLE; AID 588489, 2011; Polyadenylate-binding protein 1 (Homo sapiens), P11940; inhibition, % at 20 µM; hit rate 0.36% among 360,000; in the data active = inhibition above about 35%, passing the limit was not always enough
# ABCB6 inh 2: ABCB6 transporter inhibitors, primary screen, K562-ABCB6 cells, flow cytometry, MLPCN library; K562-ABCB6 porphyrin accumulation, 1 h; stronger effect = lower value; fluorescence ratio to DMSO, % at 10 µM; hit rate 0.19% among 360,000; AID 602162, 2011; ATP-binding cassette sub-family B member 6 (Homo sapiens), Q9NP58;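 active = fluorescence ratio to DMSO below 75%, the collection mean minus 3 SD; inconclusive = too few cells collected in the well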;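 also: signal is porphyrin accumulated inside mitochondria; lower ratio means ABCB6 inhibition with less porphyrin fluorescence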
# PHOSPHO1 inh: PubChem AID 1565; hit rate 1.1% among 290,000; recombinant PHOSPHO1, absorbance phosphatase assay; inhibition, % at 13.3 µM; Phosphoethanolamine/phosphocholine phosphatase (Homo sapiens), Q8TCT1; in the data active = inhibition above about 60%
# Target sequence (Q8TCT1 whole entry, looked up): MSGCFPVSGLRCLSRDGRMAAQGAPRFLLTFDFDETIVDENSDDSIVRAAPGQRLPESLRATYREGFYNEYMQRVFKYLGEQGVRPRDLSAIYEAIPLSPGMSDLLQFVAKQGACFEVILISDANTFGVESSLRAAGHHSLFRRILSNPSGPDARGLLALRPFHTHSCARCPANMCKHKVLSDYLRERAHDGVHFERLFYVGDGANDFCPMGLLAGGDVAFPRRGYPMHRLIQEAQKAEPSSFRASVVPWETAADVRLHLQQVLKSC
# eIF4H inh: human eIF4H binding inhibitors, primary screen, translation initiation inhibitor project, biochemical, uHTS, fluorescence polarization. inhibition, % at 35 µM. Eukaryotic translation initiation factor 4H (Homo sapiens), Q15056. eIF4H fluorescence polarization binding assay. AID 2012, 2009. hit rate 0.94% among 290,000;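 also: calls also rest on retests at 20 µM and on dose response follow-up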
# PABP polyA inh: PABP poly(A) RNA binding inhibitors, primary screen, biochemical, fluorescence polarization, uHTS. calls only at 35 µM. hit rate 1% among 290,000. AID 2014, 2009;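 also: calls also rest on retests at 20 µM and on dose response follow-up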
# AI-2 QS modul: Vibrio harveyi AI-2 quorum sensing modulators, primary screen, JMH597 strain, luminescence/OD600 ratio | Vibrio harveyi JMH597 AI-2 luminescence/OD600 ratio, 9 h; stronger effect = lower value; strain lacks LuxN and CqsS sensors; 0 = neutral-control median | activity change, % at 7.5 µM | hit rate 0.4% among 300,000 | AID 2094, 2009; in the data active = activity change below about -75%, passing the limit was not always enough; inconclusive = no clear call, values can overlap the other calls;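 also: luminescence divided by OD600 gain over 9 h not by final OD600 alone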
# JMH597 growth rt: Vibrio harveyi growth inhibition, confirmation, counter-screen for AI-2 quorum sensing project, JMH597 strain, OD600 absorbance; shares compounds with AI-2 QS modul; 9 h; lacks LuxN and CqsS sensors; growth inhibition, % at 7.5 µM; hit rate 1% among 750;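 active = every replicate shows growth inhibition above 50%; inconclusive = at least half, but not all, replicates pass that cutoff; inactive = fewer than half of replicates pass it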
# BB721 lum counter: luminescence inhibition in constitutive-on V. harveyi, confirmation, counter-screen for LuxS inhibitor project, strain BB721, luminescence readout. shares compounds with AI-2 QS modul. Vibrio harveyi BB721 luminescence, 9 h. inhibition, % at 7.5 µM. hit rate 95% among 750. AID 2727, 2010;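 active = inhibition above about 80% in every replicate, not just on average, limit read from the data; inconclusive = at least half of replicates past the limit, but not all; inactive = fewer than half of replicates past the limit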
# BB721 growth rt: growth inhibition of V. harveyi BB721, confirmation, cytotoxicity control for AI-2 quorum sensing inhibitors, strain BB721, absorbance OD600; shares compounds with AI-2 QS modul; Vibrio harveyi BB721 growth, 9 h; growth inhibition, % at 7.5 µM; hit rate 3% among 750; AID 2728, 2010;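 active = every replicate shows growth inhibition above 50%; inconclusive = at least half but not all replicates above 50% inhibition; inactive = under half of replicates above 50% inhibition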
# JMH597 AI-2 mod: Vibrio harveyi AI-2 signaling luminescence modulation – JMH597 strain, confirmation | shares compounds with AI-2 QS modul | Vibrio harveyi JMH597 AI-2 quorum sensing luminescence, 9 h; luxN and CqsS knockout, AI-2 only | inhibition, % at 7.5 µM | hit rate 97% among 750 | AID 2736, 2010;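 active = every replicate shows more than 75% inhibition of signal versus neutral control wells; inconclusive = half to three quarters of replicates exceed 75% inhibition; inactive = fewer than half of replicates exceed 75% inhibition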
# Hits are given with their value; n = inactive; u = inconclusive; x = no result shown. Shown are actives, neighbours in structure and some others; about 2.6% of the full set was active somewhere. Unless noted, no rule for the calls is given here.
SMILES,MLLE-PAM2 inh,ABCB6 inh 2,PHOSPHO1 inh,eIF4H inh,PABP polyA inh,AI-2 QS modul,JMH597 growth rt,BB721 lum counter,BB721 growth rt,JMH597 AI-2 mod
COCCNC(=O)C1(C)CCN(C(=O)c2cc(C)nn2C(C)(C)C)C1 (centres undefined),n,n,x,x,x,x,x,x,x,x
Cc1occc1C(=O)NNC(=O)Nc1ccc(Cl)c(Cl)c1,n,n,n,n,n,-86,n,93,n,94
Cc1ccc(CNC(=O)C2CCN(S(=O)(=O)c3cccnc3)CC2)cc1,n,n,n,n,n,u,n,93,n,95
CCCOc1ccc(F)cc1-c1cc(C(=O)NCc2cc(OC)cc(OC)c2)[nH]n1,n,n,x,x,x,x,x,x,x,x
CC(C)COC(=O)N1CCCCC1c1cc(C(=O)Nc2ccc3c(c2)OCO3)no1 (centres undefined),n,n,x,x,x,x,x,x,x,x
Cc1ccc(OC(C)C(=O)N2CCc3ccccc32)c([N+](=O)[O-])n1 (centres undefined),n,n,x,x,x,x,x,x,x,x
O=C(Nc1cccc(C(F)(F)F)c1)C1CCN(S(=O)(=O)c2cccnc2)CC1,n,n,n,n,n,-83,n,92,n,94
Cc1nn(CC(=O)Nc2ccc(C(=O)N(C)C)cc2)c(=O)c2ccccc12,n,n,n,n,n,-90,n,97,n,98
O=C(OC1CCCCC1)c1ccc(NC(=O)c2ccco2)cc1,n,n,n,n,n,-79,n,85,u,90
CCCCc1ccc(S(=O)(=O)NC(=O)C2(C)CCN2C(=O)CC2CC2)cc1 (centres undefined),n,n,x,x,x,x,x,x,x,x
COc1cccc(NC(=O)Cc2ccc3ccccc3c2)c1,n,n,n,n,n,-84,n,89,n,92
CCOC(=O)C1=C(C)NC(=S)NC1C (centres undefined),n,n,n,n,n,-82,n,n,n,n
O=C(Cc1ccc(Cl)cc1)N/N=C/c1cccc(O)c1,n,n,n,n,n,-95,n,97,n,98
Cc1cccc(Oc2coc3cc(O)ccc3c2=O)c1,n,n,n,n,n,-87,n,98,n,98
O=S(=O)(N/N=C\C=C\c1ccccc1)c1ccc(Cl)cc1,n,n,n,n,n,-94,n,99,n,100
Nc1nc2ccccc2cc1C(=O)NCCCCc1ccccc1,x,n,x,x,x,x,x,x,x,x
O=C(Cc1c(F)cccc1Cl)Nc1cccc(S(=O)(=O)NC2=NCCCCC2)c1,n,n,x,x,x,n,x,x,x,x
Cc1cccc(-c2nsc(SCC(=O)NCc3ccco3)n2)c1,n,n,n,n,n,n,x,x,x,x
COc1ccc(NC(=O)CSCC(=O)N(C)CC(=O)Nc2ccc(Cl)c(C(F)(F)F)c2)cc1,n,n,x,x,x,-80,n,89,n,91
COc1ccc(NC(=O)Cn2nc(C)c3ccccc3c2=O)cc1,n,n,n,n,n,-92,n,97,n,98
CCc1nc2c(OCc3ccc(Cl)cc3)cccn2c1N(C=O)Cc1ccc(OC)cc1,n,n,x,x,x,x,x,x,x,x
Cc1cc(NC(=O)CSc2nc3cc(Cl)ccc3s2)no1,n,n,n,n,n,n,x,x,x,x
CCOC(=O)c1sc2nc(C3CC3)cc(-c3ccc(F)cc3)c2c1N,n,n,n,n,n,n,x,x,x,x
COc1cc(NC(=O)CN2C(=O)NC(c3ccccc3)(c3ccccc3)C2=O)cc(OC)c1,n,n,n,n,n,-89,n,n,n,n
CCCC1(c2ccccc2)NC(=O)N(CC(=O)Nc2cc(OC)cc(OC)c2)C1=O (centres undefined),n,n,n,n,n,-81,n,u,n,85
SMILES,MLLE-PAM2 inh,ABCB6 inh 2,PHOSPHO1 inh,eIF4H inh,PABP polyA inh,AI-2 QS modul,JMH597 growth rt,BB721 lum counter,BB721 growth rt,JMH597 AI-2 mod
CCOC(=O)C1=CCN(S(=O)(=O)c2ccccc2C)C1c1ccc(F)cc1 (centres undefined),n,n,x,x,x,x,x,x,x,x
CN(c1ccccc1)S(=O)(=O)c1cccc(NC(=O)Cn2cnc3ccccc3c2=O)c1,n,n,n,n,n,-93,n,99,88,99
CN(C)c1cc[n+](CC(=O)Nc2ccc(Cl)c([N+](=O)[O-])c2)cc1,n,n,n,n,n,-87,n,96,n,97
CCOC(=O)[C@]12CCC=C1N(Cc1ccco1)C(=O)[C@H](CC(=O)NCC13CC4CC(CC(C4)C1)C3)C2,x,n,x,x,x,x,x,x,x,x
O=C1NC[C@H](CCCCN2CCN(CCc3ccccc3)C(=O)C2=O)N(CCc2ccccc2)C1=O,x,n,x,x,x,x,x,x,x,x
CC(=O)NC/C(C)=N\Nc1ccc([N+](=O)[O-])cc1,n,n,n,n,n,-86,n,96,55,96
Cc1nnc(NC(=O)Cn2nc(C)c3ccccc3c2=O)s1,n,n,n,n,n,-90,n,98,n,99
OC(c1ccc(F)cc1)c1nc(-c2ccoc2)cs1 (centres undefined),n,n,x,x,x,x,x,x,x,x
Cc1ccc(NC(=O)Cn2nc(C)c3ccccc3c2=O)cc1F,n,n,n,n,n,-93,n,99,n,99
O=C(Nc1ccc(Oc2cccc3ccccc23)cc1)c1ccco1,n,n,n,n,n,-88,n,95,n,93
O=C(NCCc1ccco1)c1cc(COc2cccc(C(F)(F)F)c2)on1,n,n,n,n,n,-84,n,82,n,92
COc1cccc(NC(=O)CN2C(=O)NC(C)(c3ccc(C)cc3)C2=O)c1 (centres undefined),n,n,n,n,n,-90,n,92,n,95
O=c1c(Cl)c(Cl)cnn1Cc1nnc(-c2ccc(Cl)cc2)o1,n,n,n,n,n,-91,n,98,n,99
COc1cc(NC(=O)Cn2ncc(Cl)c(Cl)c2=O)c(C)cc1[N+](=O)[O-],n,n,n,n,n,-80,n,93,n,94
CC1CCN(C(=S)NC(=O)c2cccc([N+](=O)[O-])c2)CC1,n,n,n,n,n,n,x,x,x,x
